AI-2 QS mod – Vibrio harveyi AI-2 quorum sensing modulators, primary screen, JMH597 strain, luminescence/OD600 ratio | Vibrio harveyi JMH597 AI-2 luminescence/OD600 ratio, 9 h; active compounds read low; strain lacks LuxN and CqsS sensors; 0 = neutral-control median | activity change, % at 7.5 µM | hit rate 0.4% among 300,000; in the data active means activity change below about -75%, passing the limit was not always enough; inconclusive means no clear call, values can overlap the other calls;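 further: luminescence divided by OD600 gain over 9 h not by final OD600 alone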
HIF activator – HIF pathway transcriptional activators, primary screen, cell-based, U2OS HRE-luciferase, luminescence | U2OS HRE-luciferase reporter; normalized: DMSO 0%, desferrioxamine 100% | activation, % at 7.5 µM (by protocol) | hit rate 0.32% among 300,000 | AID 1910, 2009;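 active means mean activation of at least 10% of the iron chelator positive control signal, with at least half of replicates also reaching 10%; inconclusive means mean and replicate majority disagree about reaching 10%; inactive means mean and most replicates under 10%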
SUMO Mot1 rescue – yeast Mot1-301 growth rescue at high temperature, primary screen, SUMOylation pathway inhibitor project, S. cerevisiae, ATP luminescence, 38.5C | growth rescue, % at 18.8 µM | AID 2716, 2010 | hit rate 1% among 320,000 | S. cerevisiae Mot1-301 growth rescue; percent above DMSO median, 100 means doubled;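 active means every valid replicate shows activation above 250% relative to neutral control wells; inactive means the rest, any valid replicate at or below 250%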
ALR H2O2 inh – inhibitors of human ALR sulfhydryl oxidase, primary screen, biochemical, H2O2 detection, HRP-luminol luminescence, single point; AID 485317, 2010; purified ALR, DTT oxidation; FAD-linked sulfhydryl oxidase ALR (Homo sapiens), P55789; hit rate 3.8% among 290,000; inhibition, % (no concentration beside the values);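 active means mean replicate inhibition above about 79%, with every replicate also reaching it, limit read from the data; inconclusive means only one of the two criteria met; inactive means mean below limit and not every replicate reaching it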
Target sequence (P55789 whole entry, looked up): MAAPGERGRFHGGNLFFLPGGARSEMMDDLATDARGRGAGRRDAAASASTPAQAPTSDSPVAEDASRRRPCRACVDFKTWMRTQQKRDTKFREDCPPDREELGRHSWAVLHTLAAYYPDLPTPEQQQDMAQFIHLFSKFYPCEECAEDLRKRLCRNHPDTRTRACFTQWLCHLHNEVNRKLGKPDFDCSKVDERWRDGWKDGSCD
Yeast Mot1 SUMO – growth restoration of Mot1-301 yeast on galactose, dose response, SUMO pathway inhibitor project, whole organism, S. cerevisiae, ATP luminescence, cherry-picked samples; S. cerevisiae Mot1-301 galactose growth, 24 h; -100 = growth of slx-deleted rescue strain; 2,300 tested, under 10 active; shares compounds with SUMO Mot1 rescue; AID 493004, 2010; growth activity, percent, % at 42 µM;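 active means Signal drops as the depositor expects, and the fitted half-maximal dose is no more than ten times the top valid tested dose; inconclusive means Poor fit, or a flat curve whose signal drops by 30% to 70%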;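 further: more negative values mean stronger growth rescue toward the control strain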
A number is an active result; i = inactive; ? = inconclusive; nt = no result shown; + = active, no number. A selection: hits, their analogues and other compounds. The true share with any hit is near 4.8%.

SMILES	AI-2 QS mod	HIF activator	SUMO Mot1 rescue	ALR H2O2 inh	Yeast Mot1 SUMO
CCc1ccc2nc(-c3cccc(C)c3)nc(SCC(=O)NCC3CCCO3)c2c1 (configuration not stated)	i	i	404	i	i
O=C(O)CN1C(=O)/C(=C\c2ccccc2OCc2ccc(F)cc2)SC1=S	i	i	i	i	nt
Cc1ccc(Cl)c(OCC(=O)Nc2cc(S(=O)(=O)N3CCOCC3)ccc2N2CCCC2)c1	i	i	i	i	nt
Cc1ccc(S(=O)(=O)N2CCCC2C(=O)NCCc2ccccc2)cc1 (configuration not stated)	i	i	471.2	i	i
O=S(=O)(c1ccc(Oc2ccc(S(=O)(=O)N(CCO)CCO)cc2)cc1)N(CCO)CCO	i	i	i	i	nt
O=C(Cn1cnc2ccccc2c1=O)c1ccc(OC(F)F)cc1	i	i	513	i	i
CC(=O)N1CCN(C(=O)COC(=O)COc2ccc(C#N)cc2)CC1	i	i	i	i	nt
COc1cc(CN2CCC(Oc3cc(C(=O)NC4CC4)ccc3OC)CC2)cc(OC)c1	i	i	393	i	i
CCOC(=O)c1c(S(=O)(=O)NCC(=O)Nc2ccc(OC)cc2)c(C)n(C)c1C	i	i	i	i	nt
CC(C)CCOCc1nc2sc3c(c2c(=O)[nH]1)CCC(C)C3 (configuration not stated)	i	i	593	i	i
O=C(Nc1ccc2ccccc2c1)N1CCCN(CCOc2ccccc2)CC1	i	i	425	i	i
CCN1CCCC1CN(Cc1cc2ccc(C)cc2[nH]c1=O)C(=S)Nc1ccc(OC)cc1OC (configuration not stated)	i	i	562	i	i
COc1ccc(CNC(=O)c2cc(=O)c3ccc(C)c(C)c3o2)cc1	i	i	i	i	nt
CC(C)c1ccc(NC(=O)C2CCC(CNC(=O)[C@@H]3Cc4ccccc4CN3)CC2)cc1 (some centres not stated)	i	i	i	i	nt
COc1ccc(CC(=O)O/N=C(\N)Cc2ccc(OC)cc2)cc1	i	i	i	nt	nt
COc1ccc(-c2nnc(-c3cc4c(ccc5ccccc54)oc3=O)o2)cc1	i	?	574	i	i
CCOC(=O)C1=C(C)NC(C)=C(C(=O)OCC)C1C(=O)OC1CCOC1=O (configuration not stated)	i	i	463	i	i
COc1cccc(NC(=O)CN2CCN(c3ccccc3F)CC2)c1	i	i	600	i	i
N/C(=N\N=C\c1ccc(O)cc1)c1nonc1N	i	i	488	99	i
CCCCc1nnc(NC(=O)CSc2nc(O)c(-c3ccccc3)c(=O)[nH]2)s1	i	i	631	i	i
N#Cc1c(NC(=O)c2ccc([N+](=O)[O-])o2)sc2c1CCC2	i	i	466	nt	i
CC1CCC2(CC1)NC(=O)N(CC(=O)N1CCN(c3ccccc3)CC1)C2=O (configuration not stated)	nt	nt	i	i	nt
O=C(CNC(=O)c1ccco1)OCC(=O)c1cccc2ccccc12	i	i	434	i	i
CC1(NC(=O)Cc2ccc(S(=O)(=O)N3CCOCC3)s2)CCS(=O)(=O)C1 (configuration not stated)	i	i	i	nt	nt
CSc1nsc(SCC(=O)Nc2cccc(C(=O)O)c2)n1	i	i	782.0	i	i
SMILES	AI-2 QS mod	HIF activator	SUMO Mot1 rescue	ALR H2O2 inh	Yeast Mot1 SUMO
COC(=O)[C@H](CC(C)C)N(Cc1ccccc1)S(=O)(=O)N(Cc1ccc(OC)cc1)[C@@H](CC(C)C)C(=O)OC	nt	nt	i	i	nt
O=C(COc1cccnc1[N+](=O)[O-])Nc1ccc2c(c1)CCC2	i	i	811	nt	i
CSc1nc2n(n1)C(c1cccc(F)c1)C(C(=O)Nc1ccc(C)cc1C)=C(C)N2 (configuration not stated)	i	i	i	i	nt
Cc1ccc(S(=O)(=O)Nc2cccc(C(=O)NC3CCN(Cc4ccccc4)CC3)c2)cc1F	i	i	nt	nt	nt
CCOC(=O)c1sc(NC(=O)CSc2n[nH]c(-c3ccccc3)n2)c(C#N)c1C	i	i	472	nt	i
CC(C)NC(=O)c1ccc2c3n(nc2c1)-c1ccc(Cl)cc1CO3	i	i	i	i	nt
COCC(C)n1c(-c2ccc3c(c2)NC(=O)CO3)csc1=Nc1ccc(OC(F)F)cc1 (configuration not stated)	i	i	532	i	i
CCn1c2ccccc2c2cc(NC(=O)CSc3nnc(-c4cccc(OC)c4)n3N)ccc21	i	i	i	i	nt
Cc1ccc(C2=NS(=O)(=O)N(C)C(C(=O)Nc3cc(C)n(CC(=O)N4CCC(C)CC4)n3)=C2)cc1	i	i	i	i	nt
CC1=CC(=O)C(C(C)C)=C/C1=N/OS(=O)(=O)c1ccccc1	?	i	390	nt	i
Cc1ccc(C(=O)N2CCCC2)cc1S(=O)(=O)N1CCCCC1	i	i	i	i	nt
COc1ccc(C(=O)NCCN2CCCC2)cc1[N+](=O)[O-]	i	i	i	i	nt
CCN(CC)c1ccc2c(C)c(CN3CCOCC3)c(=O)oc2c1	i	i	+	i	i
O=C(NNC1=C(C(=O)C(F)(F)F)CCC1)c1cccc(O)c1	i	i	i	i	nt
CS(=O)(=O)N1CCCC(C(=O)Nc2ccc(F)cc2F)C1 (configuration not stated)	i	i	+	i	i
CC1CCc2c(sc(NC(=O)c3ccc(N4C(=O)CCC4=O)cc3)c2C(N)=O)C1 (configuration not stated)	nt	nt	i	i	nt
COC(=O)c1c(N2C(=O)Nc3ccccc3N2O)sc(C)c1C	i	i	i	i	nt
CCOc1ccc(N(C(=O)C2CCCO2)C2C=CS(=O)(=O)C2)cc1 (configuration not stated)	i	i	814	nt	i
CSc1ccc(CCNC(=O)C2CCCN(S(=O)(=O)N3CCOCC3)C2)cc1 (configuration not stated)	i	i	564	i	i
CC1CCN(C(=O)c2[nH]cnc2C(=O)NCC(=O)OCc2ccccc2)CC1	i	i	790	i	i
COc1cc(CNc2nnnn2C)cc(OC)c1OC	i	i	i	nt	nt
Cc1cc(-c2ccc(C(C)C)c(S(=O)(=O)N3CC(=O)Nc4ccccc43)c2)on1	i	i	581	i	i
N/C(=N\OC(=O)c1cccc2ccccc12)c1cccc([N+](=O)[O-])c1	i	i	i	i	nt
COc1ccc(S(=O)(=O)N2CCN(c3ccc(F)cc3)CC2)cc1C(=O)N1CCOCC1	i	i	432	i	i
O=C(COC(=O)c1cc([N+](=O)[O-])ccc1N1CCOCC1)Nc1cccc(F)c1	i	i	694	i	i
SMILES	AI-2 QS mod	HIF activator	SUMO Mot1 rescue	ALR H2O2 inh	Yeast Mot1 SUMO
COc1ccc(CCNC(=O)C(=O)NCC2OCCN2S(=O)(=O)c2cc(F)ccc2F)cc1OC (configuration not stated)	i	i	i	nt	nt
COc1cc2sc3cc(NCc4ccc5c(c4)OCO5)ccc3c(=O)c2cc1OC	nt	nt	i	i	nt
CCN(CC)S(=O)(=O)c1ccc(N2CCCC2)c(C(=O)OCC(=O)Nc2cc(C)on2)c1	i	i	544	i	i
COCCN1C(=O)/C(=C/c2cc3c(cc2Br)OCO3)NC1=S	i	i	603	i	i
O=C(CC(=O)NCCc1ccccc1)NCCc1ccccc1	i	i	i	i	nt
COc1cc(-c2nc3cnccn3c2Nc2ccccc2)ccc1O	i	i	i	?	nt
